From PubChem BioAssay (Tox21) come the findings set out here.

Unmarked numbers belong to inactive results. Inconclusive results are not listed. Active and inactive are the calls of the source. Unless noted, the call rests on the fitted dose curve; in most records, active means well fitted curve in the direction sought with a large enough effect in the repeat runs; inconclusive means weak or mixed curves; inactive means no such curve, though single readings can be large; an effect the other way counts as inactive or inconclusive.

Test [1] is described as follows: qHTS assay to identify small molecule agonists of the estrogen receptor beta (ER-beta) signaling pathway - cell viability counter screen (AID 1259380). Further: nearly all actives have a fitted effect of over 30% in size. Further: potency means the concentration at half of the fitted maximal effect. Put shortly: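 Cytotoxicity is measured in parallel with the reporter screen: after 16 hr compound exposure at 37C and a 2 hr LiveBLAzer step, CellTiter-Glo is added to the same ER-beta-UAS-bla HEK293T wells and luminescence read after 30 min.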
Background: Quantitative high-throughput screening tests each substance at several concentrations.

A short description of test [2]: qHTS assay to identify small molecule antagonists of the estrogen receptor beta (ER-beta) signaling pathway - cell viability counter screen (AID 1259382). Further: nearly all actives have a fitted effect of over 55% in size. Further: potency means the concentration at half of the fitted maximal effect. Put shortly: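 Cytotoxicity counter screen multiplexed with the beta-lactamase antagonist assay: GripTite HEK293T ER-beta-bla cells were treated 16 hr with test chemicals in the presence of 1nM 17-beta-estradiol, and viability was measured by CellTiter-Glo.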

The nature of test [3]: qHTS assay to identify small molecule agonists or antagonists of the thyroid stimulating hormone receptor (TSHR) signaling pathway - wild type cell line counter screen (AID 1259384; calls by dose curve). Put shortly: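 Wild-type HEK293 cells were plated 18 h at 37 C/5% CO2, pin-dosed with compound plus Ro20-1724 medium, held 30 min at room temperature, then given cAMP-d2 and anti-cAMP-cryptate; fluorescence was read after 1 h. Fifteen concentrations, triplicate.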

Test [4] has as its target Thyrotropin receptor (Homo sapiens) (UniProt P16473). The test is described as follows: qHTS assay to identify small molecule antagonists of the thyroid stimulating hormone receptor (TSHR) signaling pathway (AID 1259385; calls by dose curve; further: nearly all actives have a fitted effect of over 20% in size). A digest of the protocol: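 TSHR-HEK293 cells were plated and held 18 h at 37C/5% CO2, then given compound plus Ro20-1724 and stimulated with TSH at 1.5 ng/mL final. After 30 min at room temperature, cAMP was detected with cAMP-d2/anti-cAMP-cryptate (1 h) by fluorescence.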

A short description of test [5]: qHTS assay to identify small molecule antagonists of the progesterone receptor (PR) signaling pathway - cell viability counter screen (AID 1346798). Further: nearly all actives have a fitted effect of over 50% in size. Further: potency means the concentration at half of the fitted maximal effect. A digest of the protocol:
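Counter screen for cytotoxicity: viability of PR-UAS-bla HEK293T cells was measured with CellTiter-Glo luminescence following 16 hr compound exposure in the presence of R5020.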

Test [6] in a line: qHTS assay to identify small molecule antagonists of the TGF-beta/Smad signaling pathway - cell viability counter screen (AID 1346824). Further: nearly all actives have a fitted effect of over 50% in size. Put shortly: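 SBE-bla HEK 293T cells were plated overnight at 37 C, then given compounds in DMSO plus TGF-beta1 (added as 0.25 ng/mL solution) for 5 hr. After the bla read, CellTiter-Glo was added to the same wells and luminescence read after 30 min at room temperature.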

Test [7] can be described thus: qHTS assay to identify small molecule agonists of the TGF-beta/Smad signaling pathway - cell viability counter screen (AID 1346829). Further: top concentration of the series differs between compounds; nearly all actives have a fitted effect of over 45% in size. A digest of the protocol:
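Cytotoxicity counter screen: CellTiter-Glo luminescence (30 min, room temperature) measured in the SBE-bla HEK 293T reporter wells after 5 hr compound treatment at 37 C and the 2 hr substrate step.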

Test [8] has as its target Thyrotropin-releasing hormone receptor (Homo sapiens) (UniProt P34981). Briefly: qHTS assay to identify small molecule antagonists of the thyrotropin-releasing hormone receptor (TRHR) signaling pathway (AID 1346877; active means well fitted inhibition curve with a large enough effect in the repeat runs, not every such curve was filed as active; further: series mostly up to about 51 µM). A digest of the protocol: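 Antagonism is measured as suppression of the calcium response to 1 nM TRH in TRHR-HEK293 cells that have been dye-loaded for 2 h at 37 °C after overnight plating. Each compound is tested at 15 concentrations in triplicate.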

For test [9] the target is unchanged. The test is described as follows: qHTS assay to identify small molecule agonists of the thyrotropin-releasing hormone receptor (TRHR) signaling pathway (AID 1346891; calls by dose curve;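 further: HEK293 cells expressing TRHR with calcium dye readout; series mostly up to about 58 µM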). Put shortly: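 Cells: TRHR-Hek293, seeded and incubated 18 h. Dye loading: 2 h at 37 °C. Compound added from DMSO stock by pin tool. Read-out: kinetic calcium fluorescence over 3 min.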
Test [10] is described as follows: Caspase-3/7 induction in HepG2 cells by small molecules, qHTS assay (AID 1346978). Further: nearly all actives have a fitted effect of over 15% in size. Put shortly: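 Wild-type HepG2 cells (2,000/well) were settled 5 h at 37 C, 5% CO2, then exposed to compounds in DMSO for 17 h. Caspase-3/7 activity was read by luminescence 30 min after adding Caspase-Glo 3/7 reagent at room temperature.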
Test [11] has as its target Estrogen receptor (Homo sapiens) (UniProt P03372). Briefly: qHTS assay to identify small molecule agonists of the estrogen receptor alpha (ER-alpha) signaling pathway in the presence of an antagonist (AID 1259383; calls by dose curve; further: nearly all actives have a fitted effect of over 15% in size; further: potency means the concentration at half of the fitted maximal effect; on activation: top concentration of the series differs between compounds). Put shortly: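 Agonist-mode confirmation in the presence of the ER antagonist ICI-182,780 at 10.0nM final. Breast-derived VM7Luc4E2 reporter cells were exposed to compounds for 22hr, and ERE-driven luciferase was quantified by luminescence.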

Test [12] can be described thus: qHTS assay to identify small molecule agonists of the estrogen receptor alpha (ER-alpha) signaling pathway in the presence of an antagonist - cell viability counter screen (AID 1259386).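 Further: cells exposed to compounds for 22 h at 37 °C before the viability read; nearly all actives have a fitted effect of over 30% in size.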 Further: potency means the concentration at half of the fitted maximal effect. A digest of the protocol: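 Cytotoxicity was measured in parallel with the ERE-luciferase agonist screen, in the same wells. The cells were VM7Luc4E2, which endogenously express ER-alpha, and treatment was with compounds plus 10.0nM ICI-182,780 for 22hr.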

In test [13] the target is Progesterone receptor (Homo sapiens) (UniProt P06401). The test is described as follows: qHTS assay to identify small molecule agonists of the progesterone receptor (PR) signaling pathway (AID 1346784; calls by dose curve; further: nearly all actives have a fitted effect of over 30% in size). A digest of the protocol:
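Cells (PR-UAS-bla HEK 293T, GripTite) were plated in assay medium containing 2% charcoal-stripped FBS and incubated 6 hr. Test compounds in DMSO were added for 16 hr at 37C. FRET substrate was then loaded for 2 hr at room temperature before fluorescence reading.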

For test [14] the target is unchanged. Briefly: qHTS assay to identify small molecule antagonists of the progesterone receptor (PR) signaling pathway (AID 1346795; active means well fitted inhibition curve with a large enough effect in the signal ratio in the repeat runs, not every such curve was filed as active; the % refers to the signal ratio; further: potency means the concentration at half of the fitted maximal effect). A digest of the protocol:
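Antagonist mode: compounds tested against 1 nM (final) promegestone stimulation in HEK293T cells expressing PR-UAS-bla reporter, 16 hr at 37C, 5% CO2; beta-lactamase activity detected via B/G FRET substrate after 2 hr at room temperature.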

The nature of test [15]: qHTS assay to identify small molecule agonists of the TGF-beta/Smad signaling pathway (AID 1346859; active means well fitted activation curve with a large enough effect in the signal ratio in the repeat runs, not every such curve was filed as active; the % refers to the signal ratio; further: series mostly up to about 77 µM). Put shortly:
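Reporter line: HEK 293T with stably integrated SBE-controlled beta-lactamase. Compound exposure lasts 5 hr at 37 C and 5% CO2; substrate loading follows for 2 hr at room temperature, with emission read at 460 and 530 nm.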

Test [16] in a line: Caspase-3/7 induction in CHO-K1 cells by small molecules, qHTS cell viability counter screen (AID 1346979). Further: nearly all actives have a fitted effect of over 35% in size. Further: potency means the concentration at half of the fitted maximal effect. Put shortly: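 Cytotoxicity counter screen run in parallel with the caspase-3/7 assay: CHO-K1 cells, 16hr compound treatment at 37C, then CellTiter-Fluor for 1hr before fluorescence reading.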
Test [17] is described as follows: qHTS assay to identify small molecule agonists of the progesterone receptor (PR) signaling pathway - cell viability counter screen (AID 1346799; calls by dose curve; further: nearly all actives have a fitted effect of over 45% in size; further: potency means the concentration at half of the fitted maximal effect). Put shortly:
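Cells (PR-UAS-bla HEK293T) are plated at 3,000/well in 2% charcoal-stripped FBS medium, rested 6 hr, dosed and incubated 16 hr at 37C. CellTiter-Glo is then added and luminescence measured after 30 min at room temperature.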

A short description of test [18]: Human pregnane X receptor (PXR) small molecule agonists, qHTS cell viability counter screen (AID 1346977). Further: nearly all actives have a fitted effect of over 50% in size. Put shortly:
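Cytotoxicity counter screen run in the same wells as the PXR luciferase assay, using PXR-Luc HepG2 cells in charcoal-stripped serum medium. Viability: CellTiter-Fluor fluorescence after 24hr compound treatment.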

A short description of test [19]: qHTS assay to identify small molecule agonists of the androgen receptor (AR) signaling pathway in the presence of an antagonist - cell viability counter screen (AID 1259379).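 Further: MDA-kb2 human breast cancer cells carrying an MMTV luciferase reporter; series mostly up to about 92 µM; nearly all actives have a fitted effect of over 25% in size.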 A digest of the protocol: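 Cytotoxicity is assessed by CellTiter-Fluor in MDA-kb2 cells carrying an MMTV-driven luciferase reporter. Cells receive 3.0uM nilutamide plus compounds at 15 concentrations and incubate 16 hr at 37C without CO2 before fluorescence reading.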

The target of test [20] is Androgen receptor (Homo sapiens) (UniProt P10275). Briefly: qHTS assay to identify small molecule agonists of the androgen receptor (AR) signaling pathway in the presence of an antagonist (AID 1259381; calls by dose curve; further: nearly all actives have a fitted effect of over 15% in size). A digest of the protocol: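 Agonist-mode confirmation screen: human MDA-kb2 cells stably expressing luciferase under an MMTV promoter bearing AR and GR response elements, co-treated with 3.0uM nilutamide (final). Luminescence measured after 16hr compound incubation.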
Chain of Androgen receptor (Homo sapiens) (P10275 whole entry, looked up): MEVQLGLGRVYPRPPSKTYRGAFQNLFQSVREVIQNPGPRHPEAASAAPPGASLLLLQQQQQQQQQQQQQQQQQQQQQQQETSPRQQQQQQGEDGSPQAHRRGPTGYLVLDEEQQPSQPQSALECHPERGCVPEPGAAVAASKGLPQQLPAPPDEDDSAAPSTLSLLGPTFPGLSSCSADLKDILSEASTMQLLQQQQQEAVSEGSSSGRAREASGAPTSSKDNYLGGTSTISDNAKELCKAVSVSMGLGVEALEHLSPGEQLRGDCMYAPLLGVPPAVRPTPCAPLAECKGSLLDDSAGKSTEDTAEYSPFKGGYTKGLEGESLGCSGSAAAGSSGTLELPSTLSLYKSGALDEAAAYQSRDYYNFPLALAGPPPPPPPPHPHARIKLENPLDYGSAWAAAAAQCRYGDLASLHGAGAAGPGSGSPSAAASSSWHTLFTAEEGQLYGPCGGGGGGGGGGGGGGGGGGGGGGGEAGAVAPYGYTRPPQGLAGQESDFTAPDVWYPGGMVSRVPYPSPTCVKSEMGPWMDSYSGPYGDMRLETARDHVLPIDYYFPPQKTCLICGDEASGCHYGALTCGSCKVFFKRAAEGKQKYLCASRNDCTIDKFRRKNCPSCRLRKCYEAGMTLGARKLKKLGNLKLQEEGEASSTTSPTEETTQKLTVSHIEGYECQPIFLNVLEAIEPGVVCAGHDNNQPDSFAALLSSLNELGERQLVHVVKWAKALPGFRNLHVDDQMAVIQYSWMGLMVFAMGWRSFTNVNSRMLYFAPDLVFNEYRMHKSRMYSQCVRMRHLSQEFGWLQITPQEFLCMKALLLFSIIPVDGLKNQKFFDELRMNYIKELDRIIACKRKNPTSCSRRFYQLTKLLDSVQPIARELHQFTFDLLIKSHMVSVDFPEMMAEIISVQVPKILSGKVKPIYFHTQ

Chain of Thyrotropin receptor (Homo sapiens) (P16473 whole entry, looked up): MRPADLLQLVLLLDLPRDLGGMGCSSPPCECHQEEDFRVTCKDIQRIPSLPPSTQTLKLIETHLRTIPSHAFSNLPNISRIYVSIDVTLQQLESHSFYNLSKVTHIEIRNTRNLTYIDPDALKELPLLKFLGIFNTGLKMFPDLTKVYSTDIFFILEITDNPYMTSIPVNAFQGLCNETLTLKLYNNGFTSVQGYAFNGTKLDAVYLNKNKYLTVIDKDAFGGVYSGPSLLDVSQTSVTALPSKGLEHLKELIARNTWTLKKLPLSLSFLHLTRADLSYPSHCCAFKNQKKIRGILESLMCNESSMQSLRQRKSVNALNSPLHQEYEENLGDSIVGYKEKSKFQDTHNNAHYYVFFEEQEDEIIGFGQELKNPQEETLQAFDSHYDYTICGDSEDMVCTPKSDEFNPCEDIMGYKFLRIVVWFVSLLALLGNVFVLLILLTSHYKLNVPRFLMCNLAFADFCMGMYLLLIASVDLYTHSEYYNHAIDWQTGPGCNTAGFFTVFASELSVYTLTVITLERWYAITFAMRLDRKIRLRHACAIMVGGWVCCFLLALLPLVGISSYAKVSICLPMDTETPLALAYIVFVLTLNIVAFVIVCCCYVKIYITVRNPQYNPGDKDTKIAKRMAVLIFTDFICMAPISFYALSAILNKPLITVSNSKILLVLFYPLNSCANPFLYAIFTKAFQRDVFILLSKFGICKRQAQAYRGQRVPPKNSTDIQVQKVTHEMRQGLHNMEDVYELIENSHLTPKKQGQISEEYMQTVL
Chain of Progesterone receptor (Homo sapiens) (P06401 whole entry, looked up): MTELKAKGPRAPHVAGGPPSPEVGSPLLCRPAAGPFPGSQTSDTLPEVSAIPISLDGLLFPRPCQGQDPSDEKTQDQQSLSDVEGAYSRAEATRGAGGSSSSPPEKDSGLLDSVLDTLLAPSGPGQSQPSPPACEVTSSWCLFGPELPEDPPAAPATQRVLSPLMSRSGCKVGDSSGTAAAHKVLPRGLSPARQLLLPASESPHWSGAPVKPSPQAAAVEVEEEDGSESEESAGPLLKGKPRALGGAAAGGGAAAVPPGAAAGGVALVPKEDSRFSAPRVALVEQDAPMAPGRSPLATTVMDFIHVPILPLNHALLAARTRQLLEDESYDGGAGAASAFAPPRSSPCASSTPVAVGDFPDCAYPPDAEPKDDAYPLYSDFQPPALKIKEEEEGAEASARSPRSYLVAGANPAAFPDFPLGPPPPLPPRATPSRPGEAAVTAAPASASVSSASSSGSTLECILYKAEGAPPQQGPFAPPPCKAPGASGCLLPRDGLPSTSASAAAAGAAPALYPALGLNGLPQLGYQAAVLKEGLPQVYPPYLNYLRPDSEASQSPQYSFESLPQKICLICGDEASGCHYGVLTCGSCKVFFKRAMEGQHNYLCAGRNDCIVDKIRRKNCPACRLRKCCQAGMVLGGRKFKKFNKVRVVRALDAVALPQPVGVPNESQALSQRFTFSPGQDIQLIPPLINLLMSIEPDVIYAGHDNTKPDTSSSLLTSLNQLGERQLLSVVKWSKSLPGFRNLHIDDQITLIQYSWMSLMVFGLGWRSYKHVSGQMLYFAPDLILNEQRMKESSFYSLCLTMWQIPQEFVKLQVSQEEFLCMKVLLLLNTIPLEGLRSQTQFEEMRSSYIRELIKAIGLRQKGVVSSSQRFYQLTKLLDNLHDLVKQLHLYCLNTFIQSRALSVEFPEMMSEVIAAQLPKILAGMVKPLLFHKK
Chain of Thyrotropin-releasing hormone receptor (Homo sapiens) (P34981 whole entry, looked up): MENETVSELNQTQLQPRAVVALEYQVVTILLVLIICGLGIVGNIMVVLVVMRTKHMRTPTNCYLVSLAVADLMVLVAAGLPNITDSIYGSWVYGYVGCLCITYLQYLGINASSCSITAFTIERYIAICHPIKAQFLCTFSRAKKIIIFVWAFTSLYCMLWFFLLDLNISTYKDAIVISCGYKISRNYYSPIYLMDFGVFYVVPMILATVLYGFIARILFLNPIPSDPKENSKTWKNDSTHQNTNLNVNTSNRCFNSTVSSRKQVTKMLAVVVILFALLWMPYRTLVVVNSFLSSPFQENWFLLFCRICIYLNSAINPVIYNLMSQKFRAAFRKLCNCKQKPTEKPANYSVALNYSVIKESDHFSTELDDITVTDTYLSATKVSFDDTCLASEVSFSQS
Chain of Estrogen receptor (Homo sapiens) (P03372 whole entry, looked up): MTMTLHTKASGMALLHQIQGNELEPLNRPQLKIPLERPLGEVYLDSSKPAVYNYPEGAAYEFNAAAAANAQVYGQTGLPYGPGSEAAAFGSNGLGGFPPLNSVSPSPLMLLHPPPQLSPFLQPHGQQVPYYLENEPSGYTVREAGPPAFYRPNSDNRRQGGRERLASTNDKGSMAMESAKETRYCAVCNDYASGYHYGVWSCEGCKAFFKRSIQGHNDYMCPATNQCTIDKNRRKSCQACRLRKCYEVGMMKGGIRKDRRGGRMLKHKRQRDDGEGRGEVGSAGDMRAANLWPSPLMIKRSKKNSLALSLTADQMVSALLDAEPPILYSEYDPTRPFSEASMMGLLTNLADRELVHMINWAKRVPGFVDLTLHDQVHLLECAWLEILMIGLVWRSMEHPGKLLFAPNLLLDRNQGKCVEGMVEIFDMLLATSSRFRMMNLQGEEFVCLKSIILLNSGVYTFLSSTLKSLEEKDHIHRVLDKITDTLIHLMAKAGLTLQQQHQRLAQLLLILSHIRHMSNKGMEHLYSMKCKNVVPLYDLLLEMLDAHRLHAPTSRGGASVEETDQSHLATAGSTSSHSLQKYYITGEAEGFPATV

With `Cc1c(Cl)c(=O)oc2cc(O)ccc12`, the Potency entry in test [1], in test [2], in test [3], in test [4], in test [5] and in test [6] was “inactive” throughout. In addition, the Potency result in test [7], in test [8], in test [9] and in test [10] was “inactive” in each case.
For the molecule `CCCCCCCC/C=C\CCCCCCCC(=O)N(CCO)CCO`, the Potency entry in test [2], in test [11], in test [3], in test [4], in test [12] and in [6] was “inactive” each time. In addition, the Potency result in test [7] and in test [10] was “inactive” each time. Moreover, the molecule was classed as inactive in test [13] and in [15]. In addition, the Potency in test [14] is 43.1 µM (active); in test [16] it was 68.3 µM (active).
On to `CC(Cc1ccc(O)c(O)c1)C(C)Cc1ccc(O)c(O)c1` (stereo not drawn), for which the Potency entry in [11], in test [3], in test [4], in test [12], in test [5] and in test [17] was “inactive” throughout. The Potency result in test [6], in test [7], in test [18] and in test [10] was “inactive” in each case. Further, the molecule was classed as inactive in [13] and in test [15]. In addition, the Potency in [14] was 61.1 µM (active); in [16] it was 54.5 µM (active).
Regarding `CC(=O)Nc1ccc(N=Nc2cc(C)ccc2O)cc1`, the Potency entry in test [1], in test [2], in test [11], in [5], in [6] and in test [7] was “inactive” throughout. In addition, the Potency result in test [10] is “inactive”. Further, the Potency is 15.4 µM (active) in test [12] and 68.6 µM (active) in test [16]. For the same molecule, the call in test [13] and in test [15] was inactive.
With `CC(=O)N(C)C`, the Potency entry in test [5] is “inactive”.
Turning to `O=c1[nH]cccc1O`, the Potency result in test [19], in [11], in test [12], in test [6], in test [7] and in [18] was “inactive” throughout. For the same molecule, the Potency result in test [10] and in [16] was “inactive” each time. Further, the molecule was classed as inactive in test [13] and in test [15].
For `O=C1Cc2ccccc2C1`, the Potency result in test [5], in test [8] and in [9] was “inactive” throughout. The Potency in test [16] is 68.6 µM (active).
Turning to `Nc1cc([N+](=O)[O-])cc(Cl)c1O`, the Potency result in [1], in [2], in test [11], in test [5], in test [17] and in [6] was “inactive” in each case. Also, the Potency result in test [7], in test [8], in [9] and in test [10] was “inactive” throughout. For the same molecule, the call in test [13] and in test [15] was inactive.
With `C[C@H]1O[C@@H](O[C@H]2CC[C@@]3(C)[C@H](CC[C@@H]4[C@@H]3C[C@@H](O)[C@]3(C)[C@@H](C5=CC(=O)OC5)CC[C@]43O)C2)C[C@H](O)[C@@H]1O[C@H]1C[C@H](O)[C@H](O[C@H]2C[C@H](O)[C@H](O[C@@H]3O[C@H](CO)[C@@H](O)[C@H](O)[C@H]3O)[C@@H](C)O2)[C@@H](C)O1`, the Potency in [1] is 0.168 µM (active); in test [2] it was 0.188 µM (active); in test [5], 0.298 µM (active); in test [17] it was 0.266 µM (active). Also, the Potency result in test [20], in test [11], in test [12], in test [8], in test [9] and in test [10] was “inactive” throughout. Also, the Potency result in test [16] is “inactive”. Moreover, in [13], the call was inactive.
Take `CCCOC(=O)c1ccc(O)cc1`: the Potency entry in test [19], in [3], in test [6], in [7], in test [8] and in [9] was “inactive” throughout. Also, the Potency result in [18], in test [10] and in test [16] was “inactive” in each case. Besides, the Potency in test [11] is 47.5 µM (active). For the same molecule, the molecule was called inactive in test [13] and in test [15].
